MITF inh: MITF inhibition. AID 2240. actives 0.28% (n = 37,000). inhibition, % (test concentration not listed). TRPM1 promoter luciferase, luminescence, 24 h; in the data active means inhibition above about 85%; inconclusive means no clear call, values can overlap the other calls; inactive means below about 68%;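 further: human melanocyte line stably carrying TRPM1 promoter luciferase reporter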
PD-1 reversal: activators reversing PD-1 mediated T-cell inhibition. 29,000 tested, under 10 active. primary human CD4 T cells, PD-L1 beads, CellTiter-Glo 96 h. activation, % (concentration not given with the values); call rule not given here
NOMO-1 viab: STK33 inhibitor candidate reducing NOMO-1 cell viability; AID 2330; inhibition, % (concentration not given with the values); NOMO-1 AML viability, CellTiter-Glo luminescence, 72 h; actives 7.5% (n = 37,000); in the data active means inhibition above about 80%; inconclusive means no clear call, values can overlap the other calls
Shh pathway inh: blocks Sonic Hedgehog signaling | AID 2313 | actives 2.1% (n = 22,000) | inhibition, % (no concentration beside the values) | Shh-LIGHT2 Gli-luciferase reporter, 30 h;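 active means mean inhibition across valid replicates above about 65%, limit read from the data; inconclusive means mean under the limit, yet half or more replicates past it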;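 further: pathway switched on by Shh-conditioned medium diluted 1 in 25 in low serum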
Each line names hits and unclear results; the compound was inactive in the other large screens. Shown are actives, neighbours in structure and some others; about 8.1% of the full set was active somewhere.

Cc1ccc(S(=O)(=O)Nc2ccc3c(c2)CC(=O)N([C@H](C)CO)C[C@@H](C)[C@H](CN(C)CC2CC2)O3)cc1	none (no result: PD-1 reversal)
C[C@@H]1CCCCO[C@@H](CN(C)Cc2ccc3c(c2)OCO3)[C@@H](C)CN([C@H](C)CO)C(=O)c2cc(NC(=O)Nc3ccc4c(c3)OCO4)ccc2O1	Shh pathway inh 68
C[C@@H]1CN([C@H](C)CO)C(=O)c2cc(NC(=O)Nc3ccc4c(c3)OCO4)ccc2O[C@@H]1CN(C)S(=O)(=O)c1ccc(F)cc1	NOMO-1 viab 95 (no result: Shh pathway inh)
C[C@H](CO)N1C[C@H](C)[C@H](CN(C)Cc2ccc(C(=O)Nc3ccccc3N)cc2)Oc2ccc(NC(=O)Cc3ccccc3)cc2CC1=O	NOMO-1 viab 128 (no result: Shh pathway inh)
C[C@@H]1CN([C@H](C)CO)C(=O)Cc2cc(NC(=O)Cc3ccccc3)ccc2O[C@H]1CN(C)Cc1ccc(C(=O)Nc2ccccc2N)cc1	none (no result: Shh pathway inh)
C=C1C(=O)O[C@@H]2CC=C(CCC(C)O)C(C)C[C@@H]12 (stereo partly specified)	NOMO-1 viab 121.1
O=C(COc1ccc(Cl)cc1Cl)Nc1ccc2oc(-c3ccncc3)nc2c1	none (no result: Shh pathway inh)
C[C@@H]1CN([C@H](C)CO)C(=O)c2cccc(NC(=O)Nc3ccccc3)c2O[C@H]1CN(C)Cc1ccc(C(=O)Nc2ccccc2N)cc1	NOMO-1 viab 139 (no result: Shh pathway inh)
Cc1ccccc1NC(=O)CCCC(=O)O	none (no result: Shh pathway inh)
C[C@@H]1CN([C@@H](C)CO)C(=O)c2cccc(NC(=O)Nc3ccc(C(F)(F)F)cc3)c2O[C@H]1CN(C)Cc1ccc(C(F)(F)F)cc1	NOMO-1 viab 116
O=C1c2ccccc2C(=O)N1OS(=O)(=O)c1cccc2cccnc12	NOMO-1 viab 127 (no result: Shh pathway inh)
Cc1ccc(O)c(C2=Nc3ccccc3N=C(C(F)(F)F)C2)c1	NOMO-1 viab 89
COc1ccc(C)cc1S(=O)(=O)N(C)CC(=O)Nc1cccc(C(F)(F)F)c1	none (no result: PD-1 reversal, Shh pathway inh)
CC(C)NC(=O)Nc1ccc2c(c1)CC(=O)N([C@H](C)CO)C[C@H](C)[C@H](CN(C)Cc1ccc(C(=O)Nc3ccccc3N)cc1)O2	NOMO-1 viab 126 (no result: Shh pathway inh)
O=C(CC1(O)C(=O)N(Cc2ccc(Cl)c(Cl)c2)c2ccccc21)c1ccc2c(c1)OCCO2 (stereo unspecified)	none (no result: Shh pathway inh)
CS(=O)(=O)N(CC(=O)Nc1ccc(C(F)(F)F)cc1)c1ccc(Oc2ccccc2)cc1	NOMO-1 viab 109 (no result: Shh pathway inh)
C[C@@H]1CN([C@H](C)CO)C(=O)Cc2cc(NC(=O)c3ccncc3)ccc2O[C@@H]1CN(C)Cc1ccc(C(=O)Nc2ccccc2N)cc1	none (no result: Shh pathway inh)
COc1ccc(NC(=O)Nc2cccc3c2O[C@@H](CN(C)Cc2ccc(C(=O)Nc4ccccc4N)cc2)[C@H](C)CN([C@H](C)CO)C3=O)cc1	NOMO-1 viab 125 (no result: Shh pathway inh)
CCN(CC(=O)Nc1ccccc1OC)S(=O)(=O)c1ccc(Cl)cc1	none (no result: Shh pathway inh)
COc1cc2c(cc1NC(=O)CN(C)S(=O)(=O)c1ccc(C)cc1)oc1ccccc12	none (no result: Shh pathway inh)
CCn1c(SCC(=O)Nc2cccc(F)c2)nnc1-c1ccc(OC)cc1	none (no result: PD-1 reversal, Shh pathway inh)
C[C@H](CO)N1C[C@H](C)[C@@H](CN(C)Cc2ccc(-c3ccccc3)cc2)Oc2c(NC(=O)c3ccc(-c4nccs4)cc3)cccc2C1=O	NOMO-1 viab 87
C[C@H]1CN([C@@H](C)CO)C(=O)c2cc(NC(=O)NC3CCCCC3)ccc2O[C@H]1CN(C)Cc1ccc2c(c1)OCO2	NOMO-1 viab 101.6
C[C@H](CO)N1C[C@H](C)[C@H](CN(C)C(=O)Nc2ccccc2)Oc2ccc(NC(=O)Nc3ccc(C(F)(F)F)cc3)cc2C1=O	NOMO-1 viab 103
O=C(O)CCC(=O)Cc1ccccc1	MITF inh inconclusive
COc1ccc(/C=C2\C(=O)c3ccccc3OC2c2ccccc2)cc1 (stereo unspecified)	NOMO-1 viab 120.0
Cc1ccn2cc(-c3cccc(NS(=O)(=O)c4cccc([N+](=O)[O-])c4)c3)nc2c1	none (no result: Shh pathway inh)
C[C@H]1CN([C@@H](C)CO)C(=O)c2cc(NC(=O)NC3CCCCC3)ccc2O[C@H]1CN(C)Cc1ccc(C(=O)Nc2ccccc2N)cc1	none (no result: Shh pathway inh)
Cc1ccc(-n2c(SCC(=O)Nc3ccccc3C)nc3nc4c(cc3c2=O)COC(C)(C)C4)cc1	none (no result: PD-1 reversal, Shh pathway inh)
C[C@@H]1CN([C@H](C)CO)C(=O)c2cc(NC(=O)CCC(F)(F)F)ccc2O[C@@H]1CN(C)Cc1ccc(C(=O)Nc2ccccc2N)cc1	NOMO-1 viab 104 (no result: Shh pathway inh)
CC1CC(NC(=S)NCc2csc3ccccc23)CC(C)(C)C1 (stereo unspecified)	NOMO-1 viab 109.0, Shh pathway inh inconclusive
C[C@@H]1CN([C@H](C)CO)C(=O)c2cccc(NC(=O)CCCCCC(=O)Nc3ccccc3N)c2O[C@@H]1CN(C)S(=O)(=O)c1ccc(F)cc1	none (no result: Shh pathway inh)

Screens (PubChem BioAssay)
